About 5,500 (1.4%) of roughly 400,000 compounds were called active. Inconclusive results (about 9%) are left out. The call rests on the fitted dose curve; in most records, active means well fitted cell-killing curve with a large enough effect; inconclusive means small, poorly fitted or top-dose-only effect, or effect the other way; inactive means flat fitted curve, though single readings scatter. The full list was thinned out, with actives kept by preference.
Assay: qHTS assay for MDR1-selective chemotherapeutics: Primary screen using the parental adenocarcinoma cell KB-3-1; further: nearly all actives have a fitted effect of over 60% in size
Conditions: KB-3-1 viability, CellTiter-Glo ATP luminescence, 72 h; series mostly up to 46.1 µM; activity change, negative = cytotoxic: at the top concentration
Method in brief: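 Viability of parental KB-3-1 cells, measured by CellTiter-Glo luminescence, followed a 72 h incubation at 37 °C with pinned compounds in phenol-red-free DMEM containing 10% FBS.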
On the % scale 0 is the no-effect control and ±100 the full control effect; potency means the concentration at half of the fitted maximal effect.

| Structure (SMILES) | activity change, negative = cytotoxic | Potency |
| --- | --- | --- |
| O=C(Nc1cc(Br)ccc1F)c1nc[nH]c1C(=O)NCc1ccccc1 | -0.0726% (inactive) |  |
| COc1ccc(OC)c(S(=O)(=O)Nc2cccc(-c3ccc4nncn4n3)c2)c1 | -7.93% (inactive) |  |
| COc1ccc(N2CCN(C(=O)C3CCCN(C(=O)c4cc5sccc5n4C)C3)CC2)cc1 (stereo unspecified) | -12.9% (inactive) |  |
| O=S(=O)(Nc1ccc2nc(-c3cccc(Cl)c3)oc2c1)c1ccccc1 | 0.847% (inactive) |  |
| CCOC(=O)c1cc2occc2n1CC(=O)N1CCN(C(=O)c2ccco2)CC1 | 1.25% (inactive) |  |
| CSc1oc(-c2cccs2)nc1S(=O)(=O)c1ccc(Br)cc1 | 0.965% (inactive) |  |
| CC(=O)Nc1ccc2nc(NC(=O)CS(=O)(=O)c3ccc(F)cc3)sc2c1 | 8.18% (inactive) |  |
| CCN(CC)S(=O)(=O)c1ccc(N2CCOCC2)c(NC(=O)c2ccc(=O)n(C)n2)c1 | 1.26% (inactive) |  |
| COc1ccccc1CNC(=O)CCCCn1c(=O)c2ccccc2n(CC(=O)Nc2cc(Cl)ccc2C)c1=O | 7.54% (inactive) |  |
| Cc1ccc(C)c(S(=O)(=O)n2nc(C)c(S(=O)(=O)N3CCC(C)CC3)c2C)c1 | -3.25% (inactive) |  |
| C=CCn1c(SCc2c(C)noc2C)nc2sc3c(c2c1=O)CCC(C)C3 (stereo unspecified) |  | 4.11 µM (active) |
| CCc1ccc(C(=O)CC2(O)C(=O)N(CCc3ccccc3)c3ccc(Br)cc32)cc1 (stereo unspecified) | 6.28% (inactive) |  |
| O=C(Nc1ccccc1F)c1ccc(S(=O)(=O)N2CCCCCC2)cc1 | -3.4% (inactive) |  |
| CC(C)(O)c1ccccc1CC[C@H](SCC1(CC(=O)O)CC1)c1cccc(/C=C/c2ccc3ccc(Cl)cc3n2)c1 | 7.37% (inactive) |  |
| CCN1/C(=C\c2ccc3ccccc3[n+]2CC)Sc2cc(C)ccc21 |  | 4.61 µM (active) |
| CCOc1ccc(/C=C(\C#N)c2nc3ccccc3c(=O)[nH]2)cc1OC | 8.7% (inactive) |  |
| Cn1nc(-c2ccccc2)c(-c2nc(-c3ccc(Cl)cc3)no2)c1Cl | 3.44% (inactive) |  |
| Cc1cccc(N2CCN(c3ccc(C(=O)O)cc3NC(=O)c3ccccc3F)CC2C)c1 (stereo unspecified) | 7.44% (inactive) |  |
| CCCc1ccc(OCCNC(=O)c2ccccc2Br)cc1 | 1.59% (inactive) |  |
| CCOC(=O)c1ccc(NC(=O)C2CC(=O)NC(=Nc3ccc(C)c(C)c3)S2)cc1 (stereo unspecified) | -1.1% (inactive) |  |
| CC(=O)Nc1cnc(-c2ccc(O)cc2C)cn1 | -0.089% (inactive) |  |
| c1ccc(CNCc2ccc(CNCc3ccccc3)cc2)cc1 | 1.49% (inactive) |  |
| CNc1ccc(-c2nc(-c3ccccc3C)no2)cc1[N+](=O)[O-] | -1.62% (inactive) |  |
| CC1(C)CC(N2CCN(C(c3ccccc3)c3ccccc3)CC2)=CC(=[N+]2CCCCC2)C1 |  | 0.517 µM (active) |

| Structure (SMILES) | activity change, negative = cytotoxic | Potency |
| --- | --- | --- |
| COCCNc1ncnc2c1ncn2[C@H]1CN(Cc2ccc(OC)cc2)C[C@@H](CO)O1 | 0% (inactive) |  |
| O=C(NCc1ccccc1)C(=O)NCC(c1ccco1)S(=O)(=O)c1ccc(Cl)cc1 (stereo unspecified) | -21.5% (inactive) |  |
| Cn1cc([N+](=O)[O-])c(C(=O)Nc2ccc3c(c2)OCCO3)n1 | -20.5% (inactive) |  |
| CC(=N\NC(=O)c1cc(Br)ccc1O)/C(=N/O)C(=O)Nc1ccccc1 | -43.4% (inactive) |  |
| COc1ccc2sc(-c3ccc(S(C)(=O)=O)cc3)c(-c3ccc(C(N)=O)cc3)c2c1 | -8.32% (inactive) |  |
| Cc1cc(C)n2ncc(C(=O)N3CCCC3)c2n1 | 5.58% (inactive) |  |
| COc1ccc(-c2cc(C(F)(F)F)nc(SCC(=O)N(C)Cc3ccccc3)n2)cc1OC | -9.14% (inactive) |  |
| Cc1ccc(CN2CCC(CNC(=O)c3cnn(-c4ccc(C)cc4)c3C3CCN(C(=O)OC(C)(C)C)CC3)CC2)cc1 |  | 16.4 µM (active) |
| CCCOc1ccc(C(=O)C(CCC(CNCC)C(=O)c2ccc(OCCC)cc2)CNCC)cc1 (stereo unspecified) |  | 5.17 µM (active) |
| CCCOc1ccc(-c2cccc(NS(=O)(=O)c3ccccc3)c2)nn1 | -16.5% (inactive) |  |
| O=c1c2cccnc2n(Cc2cccc(F)c2)c(=O)n1Cc1ccccc1Cl | 4.6% (inactive) |  |
| Cc1ccc(-c2nc(=N)sn2Cc2ccccc2)cc1 | -13.7% (inactive) |  |
| Cc1ccccc1-c1cc(C(=O)NCC2CC2)n(CC2CC(c3cccnc3)=NO2)n1 (stereo unspecified) | -0.87% (inactive) |  |
| Cc1ccsc1C1C(C#N)=C(N)OC2=C1C(=O)CC(C)C2 (stereo unspecified) | 11.3% (inactive) |  |
| Clc1cccc[n+]1CCCC[n+]1ccccc1Cl | 2.29% (inactive) |  |
| COc1cc(CCC(=O)N2CCN(c3ccccc3Cl)CC2)cc(OC)c1OC | 3.22% (inactive) |  |
| CC(C)(C)OC(=O)NCCCCCNC(=O)c1nc[nH]c1C(=O)NCc1ccccc1 | 0.352% (inactive) |  |
| CN(C)c1ccc(/C=C/C=C/c2ccnc3ccccc23)cc1 |  | 5.8 µM (active) |
| C/C(=N/NC(=O)CCc1ccccc1)c1ccco1 | 19.7% (inactive) |  |
| Cc1ccc(CNC(=O)CSC2=Nc3ccccc3C3=NC(C)C(=O)N23)cc1 (stereo unspecified) |  | inactive |
| O=C(CCS(=O)(=O)c1cc(Br)cc2c1N(C(=O)C1CC1)CC2)Nc1ccc(Br)cc1F | 6.15% (inactive) |  |
| COc1cccc(C(=O)NC2(C(F)(F)F)C(=O)Nc3c2c(=O)[nH]c(=O)n3-c2ccc(C)cc2)c1 (stereo unspecified) | 1.04% (inactive) |  |
| COc1ccc(CNC(=O)c2cc3c(=O)[nH]c4ccc(C)cc4c3s2)c(OC)c1 | 5.62% (inactive) |  |
| COc1ccc(C2C(C#N)=C(N)Oc3cc(N)ccc32)cc1OC (stereo unspecified) |  | 16.4 µM (active) |

| Structure (SMILES) | activity change, negative = cytotoxic | Potency |
| --- | --- | --- |
| CCCn1nnc2sc3c(c2c1=O)CCC(C)C3 (stereo unspecified) | -4.79% (inactive) |  |
| Cc1ccc(Cc2nc3ccccc3nc2SCC(=O)Nc2cccc(C(F)(F)F)c2)cc1 | -20.9% (inactive) |  |
| CCC(=O)N1CCc2cc(CNC(=O)Nc3ccccc3Cl)ccc21 | -20.1% (inactive) |  |
| CCOC(=O)C=Cc1ccc(C(=O)OCC)[nH]1 |  | 7.31 µM (active) |
| CCCc1ccc(OCc2ccc(C(=O)N/N=C/c3cccc([N+](=O)[O-])c3)o2)c(OC)c1 |  | 18.4 µM (active) |
| CSc1n[nH]c(-c2ccco2)n1 | -2.46% (inactive) |  |
| Cc1cccc(N(C)C(=O)c2cc3c(=O)[nH]c4ccc(C)cc4c3s2)c1 |  | 7.31 µM (active) |
| COc1cc(OC)c(C2C=C(C(=O)O)Nc3ncnn32)cc1OC (stereo unspecified) | -2.08% (inactive) |  |
| Cc1csc(NCC(=O)c2c[nH]c3ccccc23)n1 | -70.7% (inactive) |  |
| CCCOc1ccc(NC(=O)CC2C(=O)N(C)C(=S)N2Cc2ccc3c(c2)OCO3)cc1 (stereo unspecified) |  | 18.4 µM (active) |
| COc1cc(/C=C2\Oc3ccc(C#Cc4ccc(O)cc4)cc3C2=O)cc(OC)c1 |  | 16.4 µM (active) |
| O=C(NCC(c1cccnc1)N1CCc2ccccc21)c1cccc(C(F)(F)F)c1 (stereo unspecified) | -8.05% (inactive) |  |
| COc1cc(C(=O)NCC(c2ccc(Cl)cc2)N2CCOCC2)cc(OC)c1OC (stereo unspecified) | 8.9% (inactive) |  |
| CCN1CCN(C(c2cccnc2)c2cc(Cl)c3cccnc3c2O)CC1 (stereo unspecified) |  | 7.31 µM (active) |
| Cc1c(/C=N\NC(=O)c2cc3ccccc3o2)c2ccccc2n1C |  | 8.2 µM (active) |
| CC1(C)CCSC(/C=C/c2ccccc2)=N1 |  | 14.6 µM (active) |
| CC(C)CC(COCc1ccc(Cl)cc1)N1CCN(C(=O)c2ccc(C(F)(F)F)cc2)CCC1=O (stereo unspecified) |  | 18.4 µM (active) |
| COC(=O)c1ccc(NC(=O)c2cc(S(=O)(=O)N3CCC(C)CC3)cn2C)cc1 | -7.89% (inactive) |  |
| CCCC(=O)Nc1cccc(NC(=S)NC(=O)C(C)Oc2ccc(Cl)cc2Cl)c1 (stereo unspecified) | 2.78% (inactive) |  |
| COc1ccc2sc(-c3ccc(N(C)C)cc3)c(C#CCO)c2c1 |  | 16.4 µM (active) |
| O=C(CC(O)(C(F)(F)F)C(F)(F)F)Nc1ccc(Cl)c(Cl)c1 |  | 5.17 µM (active) |
| Cc1ccc(CC2(C)C(=O)Nc3ccc(OC(F)(F)F)cc32)cc1 (stereo unspecified) | 0% (inactive) |  |
| COc1cc2[nH]c(C)c(CCN3CCN(c4ccccc4)CC3)c2cc1OC | 0% (inactive) |  |
| CCS(=O)(=O)N1CCc2cc(C(=O)NCc3ccc(OC)cc3)ccc21 | 0.614% (inactive) |  |

| Structure (SMILES) | activity change, negative = cytotoxic | Potency |
| --- | --- | --- |
| CCCSc1nc2sc3c(c2c(=O)n1-c1cccc(Br)c1)CC(C)(C)OC3 | -5.87% (inactive) |  |
| CC(C)Cn1c(C2CC(=O)N(c3ccccc3Cl)C2)nc2ccccc21 (stereo unspecified) | 13.6% (inactive) |  |
| CC1CCCCN1Cc1c(O)ccc2c(=O)c(-c3cccc(Cl)c3)c(C(F)(F)F)oc12 (stereo unspecified) | 11.9% (inactive) |  |
| Cc1ccc(C(=O)N2CCCC(c3ccccc3)=N2)cc1 | -8.58% (inactive) |  |
| COc1ccc(-c2cc(NC=O)c3ncc(-c4cc(OC)c(OC)c(OC)c4)n3c2)c(OC)c1 |  | 1.3 µM (active) |
| C=CCn1c(SCC(=O)NCCCO)nc2sc3c(c2c1=O)CCC3 | 2.97% (inactive) |  |
| COc1ccccc1CN1CCC(CNC(=O)c2cnn(-c3ccccc3Cl)c2C2CCN(C(=O)OC(C)(C)C)CC2)CC1 | -12.9% (inactive) |  |
| COc1ccccc1CC1(C)C(=O)Nc2ccc(OC(F)(F)F)cc21 (stereo unspecified) | 0% (inactive) |  |
| CC(C)c1ccc(NC(=O)c2ccc3c(O)c(S(=O)(=O)c4ccccc4)c(=O)[nH]c3c2)cc1 | 5.99% (inactive) |  |
| CC(=NNC(=O)c1ccc2nc[nH]c2c1)c1ccc(Br)cc1 | -11.4% (inactive) |  |
| Cc1ccc2nc(COc3cccc(NC(=O)c4ccccc4Cl)c3)cc(=O)n2c1 | -5.83% (inactive) |  |
| O=c1c2ccccc2n(Cc2cccc(Cl)c2)c(=O)n1Cc1ccccc1 | -13.5% (inactive) |  |
| CCN(CC)c1ccc(NC(=O)c2ccc(Cl)nc2)cc1 |  | 5.17 µM (active) |
| CCOC(=O)c1ccc(NC(=O)Cn2cc(S(=O)(=O)Cc3ccccc3F)c3ccccc32)cc1 | 16.2% (inactive) |  |
| COC(=O)c1c(C)oc(C)c1S(=O)(=O)NCc1ccc(Cl)cc1 | -8.99% (inactive) |  |
| Cc1cccn2c(=O)c(C(=O)NC(C)c3ccccc3)cnc12 (stereo unspecified) | -5.19% (inactive) |  |
| Cc1ccc(F)cc1S(=O)(=O)N1CCC(c2nc3ccccc3s2)CC1 | -27.5% (inactive) |  |
| COc1cc(NC(=O)Cn2nc(-c3ccc(C)c(C)c3)ccc2=O)cc(OC)c1 | 5.25% (inactive) |  |
| Nc1ccc(C(=O)N2CCN(S(=O)(=O)c3ccc(Cl)cc3)CC2)cc1[N+](=O)[O-] | -16.3% (inactive) |  |
| COc1cc2[nH]c(=O)n(Cc3ccc(C(=O)NCc4ccc(C)cc4)cc3)c(=O)c2cc1OC | -3.55% (inactive) |  |
| Cc1ccc(N2CCN(C(=S)Nc3cc(C)ccn3)CC2)cc1 | 31.7% (inactive) |  |
| COc1ccc2c(c1)c(N1CCCC1=O)c(C(=O)Nc1ccc(OC)c(Cl)c1)n2C | -21.1% (inactive) |  |
| O=[N+]([O-])c1ccc(NS(=O)(=O)c2ccccc2)c(Cl)c1 |  | 16.4 µM (active) |
| O=C(CSc1nc2c(c(=O)[nH]1)CN(Cc1ccc3c(c1)OCO3)CC2)Nc1cc(F)ccc1F | 1.29% (inactive) |  |
